Experimental findings from PubChem BioAssay (NCATS) are described below.

For assay [1], the system named is Zika virus NS2B-NS3 protease. The assay can be described thus: Primary screen GU AMC qHTS for Zika virus inhibitors (AID 1347154). Note: nearly all actives have a fitted effect of over 70% in size. Note: potency is the fitted concentration of half-maximal effect. Conditions: Zika NS2B-NS3 unlinked protease, AMC fluorogenic substrate; series mostly up to 54.1 µM. Summed up:
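Unlinked Zika NS2B hydrophilic domain/NS3 protease domain noncovalent complex (25 nM final) in 10 mM Tris-HCl pH 8.0, 0.01% Tween 20, with AMC peptide substrate. Fluorescence (ex 340, em 450 nm) change over 15 min, room temperature; percent inhibition fitted to 4-parameter Hill equation.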
On the technique in general: In qHTS, concentration-response curves come from the screen itself.

For assay [2], the target named is Lysine-specific demethylase 5B (Homo sapiens) (UniProt Q9UGL1). Kind of assay: Optimization screen for KDM5B Histone Demethylases FDH coupled qHTS against the LOPAC library (AID 1347166). Conditions: KDM5B demethylation, FDH-coupled NADH fluorescence (FDH is formaldehyde dehydrogenase); series mostly up to 57.5 µM. Summed up:
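KDM5BDeltaAP (200nM final) preincubated 10 min with compound, then 12.5uM H3K4Me3, 25uM a-ketoglutarate, ascorbate, Fe(II), NAD+ and FDH added; 50mM HEPES pH 7.5, 0.01% Tween-20. NADH fluorescence (340/450 nm) change over 30 min, room temperature.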

Assay [3] can be described thus: Confirmatory screen NINDS Rhodamine qHTS for Zika virus inhibitors (AID 1347161).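 For activity change, negative = inhibition: purified Zika NS2B-NS3 protease with linked NS2B cofactor domain and Rhodamine110 peptide substrate.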 Note: nearly all actives have a fitted effect of over 60% in size. Note: potency is the fitted concentration of half-maximal effect. Conditions: purified enzyme assay, Rhodamine110 substrate fluorescence, 15 min; series mostly up to 114 µM. Summed up: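 Single-chain NS2B-NS3 protease, 25 nM, pH 8.0; compounds preincubated 15 min. Activity: Rhodamine110 release from 1.5 microM substrate over 15 min, room temperature, data fitted to 4-parameter Hill.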

In assay [4] the test system is Zika virus NS2B-NS3 protease (linked). The assay can be described thus: 384 well plate NINDS AMC confirmatory qHTS for Zika virus inhibitors (AID 1347163). Note: potency is the fitted concentration of half-maximal effect; nearly all actives have a fitted effect of over 50% in size. Conditions: Recombinant NS2B-NS3 protease, Ac-VKTGKR-AMC fluorescence. Summed up:
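Linked NS2B-NS3 protease (final 5 nM, 30 nM or 60 nM) was preincubated with compounds (final up to 1 mM) for ~15 minutes. Ac-VKTGKR-AMC substrate (final 30 microM) then reacted for 25 minutes at room temperature in the dark. Fluorescence (ex 355/em 460 nm) was normalized to no-enzyme and no-inhibitor controls.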

Assay [5] deals with Zika virus NS2B-NS3 protease (linked construct). Kind of assay: 384 well plate NINDS Rhodamine confirmatory qHTS for Zika virus inhibitors (AID 1347164). Note: top concentration of the series differs between compounds; nearly all actives have a fitted effect of over 65% in size. Conditions: rhodamine-110 peptide substrate fluorescence; series mostly up to 100 µM. Summed up: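 Cleavage of Ac-LKRR-Rhodamine 110 (10 microM final) by linked protease (final 5, 30 or 60 nM) was followed as fluorescence at 485/538 nm after 25 min, room temperature, dark. Compounds preincubated ~15 min.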

The test system is the same in assay [6]. Kind of assay: Primary screen NINDS Rhodamine qHTS for Zika virus inhibitors (AID 1347160). Note: nearly all actives have a fitted effect of over 55% in size. Particulars: purified NS2B-NS3 protease, Rhodamine110 substrate fluorescence; series mostly up to 57.1 µM. The method in brief:
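In 10 mM Tris-HCl pH 8.0 containing 0.01% Tween 20, linked NS2B-NS3 protease (25 nM final) is exposed to test compounds for 15 min. Cleavage of 1.5 microM Rhodamine110 substrate is tracked by fluorescence over 15 min.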

The nature of assay [7]: OV-KATE Cancer Cell Toxicity qHTS against the NCATS CANVASS Library (AID 1347345). Conditions: OV-KATE cells viability, CellTiter-Glo luminescence, 72 h; series mostly up to 38.3 µM. Summed up:
(§1)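 Bortezomib titration and single-dose wells served as plate controls. Test compounds, 11 points, acted on 1000 cells/well for 72 h at 37 degrees C; CellTiter-Glo luminescence quantified remaining viable cells.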

The nature of assay [8]: HPAF-II Cancer Cell Toxicity qHTS against the NCATS CANVASS Library (AID 1347346). Note: nearly all actives have a fitted effect of over 55% in size. Conditions: HPAF-II viability, CellTiter-Glo ATP luminescence, 72 h; series mostly up to 38.3 µM. Summed up: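 Luminescence from CellTiter-Glo, added after 72 h compound exposure and a 15 min room-temperature incubation, served as the viability readout. HPAF-II cells (1000/well) received an 11-point concentration series.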

Assay [9] can be described thus: UWB1.289 Cancer Cell Toxicity qHTS against the NCATS CANVASS Library (AID 1347347). Note: nearly all actives have a fitted effect of over 60% in size. Particulars: UWB1.289 viability, CellTiter-Glo luminescence, 72 h; series mostly up to 38.3 µM. The method in brief: as §1
A short description of assay [10]: OV-SAHO Cancer Cell Toxicity qHTS against the NCATS CANVASS Library (AID 1347348). Note: nearly all actives have a fitted effect of over 55% in size. Particulars: OV-SAHO viability, CellTiter-Glo luminescence, 72 h; series mostly up to 38.3 µM. The method in brief: as §1
Assay [11] in a line: Panc-1005 Cancer Cell Toxicity qHTS against the NCATS CANVASS Library (AID 1347349). Note: nearly all actives have a fitted effect of over 60% in size. Conditions: Panc-1005 viability, CellTiter-Glo luminescence, 72 h; series mostly up to 38.3 µM. Summed up: as §1
Assay [12] in a line: SW1088 Cancer Cell Toxicity qHTS against the NCATS CANVASS Library (AID 1347350). Note: nearly all actives have a fitted effect of over 75% in size. Particulars: SW1088 viability, CellTiter-Glo luminescence, 72 h; series mostly up to 38.3 µM. The method in brief: as §1
The nature of assay [13]: U-118MG Cancer Cell Toxicity qHTS against the NCATS CANVASS Library (AID 1347351). Particulars: U-118MG viability, CellTiter-Glo luminescence, 72 h; at 38.3 µM (top of the series). The method in brief: as §1
Assay [14] is described as follows: COV-362 Cancer Cell Toxicity qHTS against the NCATS CANVASS Library (AID 1347352). Conditions: COV-362 viability, CellTiter-Glo luminescence, 72 h; series mostly up to 38.3 µM. The method in brief: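 Luminescent ATP read-out (CellTiter-Glo, 15min at room temperature) measures survival after cells face an 11-point compound series for 72 hours at 37 degrees C/5% CO2.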

Assay [15] can be described thus: Vero cells viability qHTS for Zika virus inhibitors (AID 1347167). Conditions: cytotoxicity counter-screen (Zika); series mostly up to 45.9 µM. The method in brief:
(§2)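 Counter-screen for cytotoxicity of hits from NS2B-NS3 protease qHTS. Overnight-attached cells (2.5 x 10^5 cells/mL, DMEM/4% FBS) were dosed in titration, incubated 24 to 48 hours, then assayed by CellTiter Glo.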

Assay [16] can be described thus: HepG2 cells viability qHTS for Zika virus inhibitors (AID 1347168). Conditions: Zika counter-screen; series mostly up to 45.9 µM. Summed up: as §2
The nature of assay [17]: Tertiary RLuc qRT-PCR qHTS assay for Zika virus inhibitors (AID 1347169). For activity change, negative = inhibition: top concentration of the series differs between compounds. Note: nearly all actives have a fitted effect of over 55% in size. Note: potency is the fitted concentration of half-maximal effect. Conditions: infected Vero cells, reporter luminescence, 48-72 h; series mostly up to 45.9 µM. Summed up: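 Inhibition of ZIKV-RLuc replication in Vero cells, read as Renilla luminescence 1-1.5 hrs after live-cell substrate addition, following 48-72 hrs infection at MOI 1-2 in presence of compound.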
(In qPCR the cycle at which signal appears reflects the starting amount.)

Assay [18] can be described thus: Confirmatory screen GU Rhodamine qHTS for Zika virus inhibitors qHTS (AID 1347157). Note: potency is the fitted concentration of half-maximal effect; nearly all actives have a fitted effect of over 70% in size. Particulars: purified enzyme assay, Rhodamine110 substrate fluorescence, 15 min. Summed up:
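Unlinked NS2B/NS3, 25 nM; Rhod110 peptide, 1.5 microM; compounds, up to 114 microM. Reaction run 15 min at RT in 10 mM Tris-HCl pH 8.0, 0.01% Tween 20; kinetic fluorescence change fitted with a 4-parameter Hill model.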

Assay [19] deals with Zika virus NS2B-NS3 protease (unlinked complex). Kind of assay: Primary screen GU Rhodamine qHTS for Zika virus inhibitors: Unlinked NS2B-NS3 protease assay (AID 1347159). Note: nearly all actives have a fitted effect of over 60% in size. Particulars: Recombinant ZIKV NS2B-NS3 protease, Rhodamine110 substrate fluorescence; series mostly up to 107 µM. The method in brief: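 Percent inhibition derives from the 15-min fluorescence change (ex 480, em 540 nm), normalized to no-enzyme and no-inhibitor wells. Reactions contained 25 nM NS2B-NS3 complex and 1.5 microM substrate in 10 mM Tris-HCl pH 8.0.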

The structures appear in SMILES notation. Where “and” joins values, the source holds several entries; their conditions need not be identical. Identical values can stand only once. Results filed as inconclusive are left out. A call without a number means that no potency is given here. A number with no mark means an inactive call. Calls of active or inactive are those of the source. Calls come from the whole dose curve; as a rule, active = well fitted curve in the direction sought with a large enough effect; inconclusive = small, poorly fitted or top-dose-only effect, or another doubt; inactive = no such curve, though single readings can be large; an effect the other way counts as inactive or inconclusive.

Lysine-specific demethylase 5B (Homo sapiens), sequence (Q9UGL1 whole entry, looked up): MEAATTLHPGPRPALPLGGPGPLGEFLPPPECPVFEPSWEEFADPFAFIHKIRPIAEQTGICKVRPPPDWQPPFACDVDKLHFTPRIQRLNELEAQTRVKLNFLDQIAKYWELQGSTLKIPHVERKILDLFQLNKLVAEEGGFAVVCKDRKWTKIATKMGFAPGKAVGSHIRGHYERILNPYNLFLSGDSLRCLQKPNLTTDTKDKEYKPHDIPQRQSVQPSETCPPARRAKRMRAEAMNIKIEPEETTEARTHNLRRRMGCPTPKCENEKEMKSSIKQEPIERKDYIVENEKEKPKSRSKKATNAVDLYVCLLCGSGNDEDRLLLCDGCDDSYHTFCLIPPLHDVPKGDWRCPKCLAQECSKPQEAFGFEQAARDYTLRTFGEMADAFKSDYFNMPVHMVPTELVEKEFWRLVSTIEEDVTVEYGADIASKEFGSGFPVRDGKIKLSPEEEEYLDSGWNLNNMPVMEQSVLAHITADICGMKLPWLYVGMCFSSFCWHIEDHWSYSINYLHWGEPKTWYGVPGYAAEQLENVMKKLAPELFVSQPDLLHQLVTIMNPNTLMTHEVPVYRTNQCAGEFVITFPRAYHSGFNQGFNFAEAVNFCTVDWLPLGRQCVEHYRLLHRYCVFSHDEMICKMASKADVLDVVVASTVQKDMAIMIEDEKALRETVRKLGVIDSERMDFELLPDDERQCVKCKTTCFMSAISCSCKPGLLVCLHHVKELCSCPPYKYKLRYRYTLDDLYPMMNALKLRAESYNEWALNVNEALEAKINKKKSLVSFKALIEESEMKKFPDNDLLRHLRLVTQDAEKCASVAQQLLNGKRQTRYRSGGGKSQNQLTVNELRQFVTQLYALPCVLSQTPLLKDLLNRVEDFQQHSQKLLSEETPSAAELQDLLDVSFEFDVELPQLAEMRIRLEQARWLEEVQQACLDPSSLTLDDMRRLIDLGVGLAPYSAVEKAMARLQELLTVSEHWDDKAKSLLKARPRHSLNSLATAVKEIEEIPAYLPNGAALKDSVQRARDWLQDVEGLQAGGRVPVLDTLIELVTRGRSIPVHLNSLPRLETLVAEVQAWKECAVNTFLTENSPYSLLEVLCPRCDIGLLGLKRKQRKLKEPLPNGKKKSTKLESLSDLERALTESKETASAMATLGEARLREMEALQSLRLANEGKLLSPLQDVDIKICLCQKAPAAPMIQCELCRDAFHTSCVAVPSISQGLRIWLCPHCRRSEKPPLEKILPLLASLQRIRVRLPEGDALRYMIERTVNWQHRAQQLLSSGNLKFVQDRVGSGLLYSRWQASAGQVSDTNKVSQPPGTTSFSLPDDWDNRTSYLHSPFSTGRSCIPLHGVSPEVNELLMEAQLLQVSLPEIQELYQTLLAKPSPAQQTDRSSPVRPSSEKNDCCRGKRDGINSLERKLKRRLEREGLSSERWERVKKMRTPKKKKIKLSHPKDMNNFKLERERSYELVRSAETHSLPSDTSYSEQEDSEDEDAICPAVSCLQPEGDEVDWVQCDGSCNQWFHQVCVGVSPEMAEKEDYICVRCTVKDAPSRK

Regarding `c1ccc2c(c1)OCC(C1=NCCN1)O2` (configuration not stated), the Potency entry in assay [1] is “inactive”. Besides, the compound was called inactive in assay [2].
`CN(C)[C@@H]1C(=O)C(C(N)=O)=C(O)[C@@]2(O)C(=O)C3=C(O)c4c(O)cccc4[C@@](C)(O)[C@H]3C[C@@H]12`: the Potency entry in assay [1], in assay [3] and in assay [5] was “inactive” each time. Besides, the Potency in [4] is 224 µM (active).
For `CC(CCc1ccccc1)NC(C)C(O)c1ccc(O)cc1` (configuration not stated), the Potency entry in assay [1] was “inactive”. Further, the compound was classed as inactive in assay [2].
Turning to `C[C@]12CCC(=O)C(O)=C1CC[C@@H]1[C@@H]2CC[C@]2(C)C(=O)CC[C@@H]12`, the Potency result in assay [1] was “inactive”. Besides, the result in assay [2] was inactive.
Regarding `Cc1ncc(CNC(=O)N(CCCl)N=O)c(N)n1`, the Potency entry in [1] was “inactive”. Also, the call in assay [2] was inactive.
In the case of `CC(C)=CCOc1c2occc2cc2ccc(=O)oc12`, the Potency entry in [1] is “inactive”. In addition, the compound was called inactive in assay [2].
Take `NCC(O)c1ccc(O)cc1` (configuration not stated): the Potency entry in assay [1] and in assay [6] was “inactive” throughout. Besides, the compound was classed as inactive in assay [2], in [7], in assay [8], in [9], in assay [10] and in [11]. In addition, the compound was called inactive in assay [12], in assay [13] and in assay [14].
Consider `CNCC(O)c1ccc(O)cc1` (configuration not stated), for which the Potency result in assay [1] was “inactive”. The call in [2] was inactive.
With `Fc1ccc(C(OCCN2CCN(CCCc3ccccc3)CC2)c2ccc(F)cc2)cc1`, in assay [1], the Potency entry is “inactive”. Besides, in assay [2], the compound was called inactive.
Regarding `CCCN1CCC[C@@H]2Cc3nc(N)ncc3C[C@H]21`, in assay [1], the Potency result was “inactive”. Also, the result in assay [2] was inactive.
Regarding `CCN(C(C)=O)c1cccc(-c2ccnc3c(C#N)cnn23)c1`, the Potency in assay [1] is 31.6 µM (active). In addition, the Potency result in [3] and in assay [17] was “inactive” each time. Also, the result in assay [15] and in assay [16] was inactive.
Consider `C=C(C)[C@H]1Cc2c(ccc3c2O[C@@H]2COc4cc(OC)c(OC)cc4[C@@H]2C3=O)O1`, for which the Potency entry in [1] is “inactive”. Moreover, in assay [2], the outcome was inactive.
Consider `COc1ccc(C(CN(C)C)C2(O)CCCCC2)cc1` (configuration not stated), for which, in assay [1], the Potency entry is “inactive”. In assay [2], the outcome was inactive.
For the compound `O=c1[nH]c2ccccc2n1CCCN1CCC(n2c(=O)[nH]c3cc(Cl)ccc32)CC1`, in [1], the Potency entry is “inactive”. Moreover, the result in assay [2] was inactive.
Regarding `COc1ccccc1N1CCNCC1`, in [1], the Potency entry is “inactive”. Further, the outcome in assay [2] was inactive.
Consider `NCC(CC(=O)O)c1ccc(Cl)cc1` (configuration not stated), for which the activity change, negative = inhibition in [1] was -12.9% [at 0.59 µM]. For the same compound, in assay [2], the compound was called inactive.
Regarding `CC(=O)[C@H]1CC[C@H]2[C@@H]3CC[C@H]4C[C@](C)(O)CC[C@]4(C)[C@H]3CC[C@]12C`, the Potency result in assay [1] is “inactive”. Besides, the compound was called inactive in [2].
Consider `Cc1ccc(-c2nc3ccc(C)cn3c2CC(=O)N(C)C)cc1`, for which the Potency in assay [1] was 31.6 µM (active). The Potency entry in assay [3] and in assay [17] was “inactive” in each case. The outcome in assay [15] and in assay [16] was inactive.
`Cc1cccc(C)c1NC1=NCCCS1`: the Potency entry in assay [1] was “inactive”. For the same compound, in [2], the result was inactive.
As to `CCCN1CCC[C@@H]2Cc3[nH]ncc3C[C@H]21`, in assay [1], the Potency result was “inactive”. In [2], the outcome was inactive.
For `N[C@@H](Cc1ccc(Oc2cc(I)c(O)c(I)c2)c(I)c1)C(=O)O`, the Potency in assay [18] is 6.31 µM (active); in assay [3], 11.2 µM (active) and 4.94 µM (active); in assay [4], 50.1 µM (active). Besides, the Potency result in assay [5] and in [17] was “inactive” each time. Also, the compound was called inactive in assay [15] and in [16].
In the case of `NCC1(CC(=O)O)CCCCC1`, the Potency result in [1] is “inactive”. Further, the outcome in assay [2] was inactive.
For the compound `c1ccc(C2CC2)c(OCC2=NCCN2)c1`, the Potency entry in [1] is “inactive”. Further, the result in assay [2] was inactive.
Turning to `CN1C[C@H](CNC(=O)OCc2ccccc2)C[C@@H]2c3cccc4c3c(cn4C)C[C@H]21`, the Potency result in assay [1], in assay [3] and in [17] was “inactive” each time. In addition, the result in assay [15] and in assay [16] was inactive.
As to `Cc1cccc(C)c1NC(=O)CN1CCCC1=O`, in assay [1], the Potency result was “inactive”. Further, the call in assay [2] was inactive.
`C[C@H]1O[C@@H](O[C@H]2[C@@H](O)C[C@H](O[C@H]3[C@@H](O)C[C@H](O[C@H]4CC[C@@]5(C)[C@H](CC[C@@H]6[C@@H]5CC[C@]5(C)[C@@H](C7=CC(=O)OC7)CC[C@]65O)C4)O[C@@H]3C)O[C@@H]2C)C[C@H](O)[C@@H]1O`: the Potency entry in [1], in assay [19] and in assay [6] was “inactive” each time. Further, the result in [15] was inactive. Moreover, in assay [17], the Potency was 0.107 µM (active).
Turning to `CCC1(C2=NCCN2)Cc2ccccc2O1` (configuration not stated), in [1], the Potency result is “inactive”. Also, the outcome in assay [2] was inactive.
